Data taken from PubChem BioAssay AID1210 (NMMLSC, 2008).
Activity calls are given as the source filed them.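 How the source made its calls: active means blocks over 70% of labeled estradiol binding at 10 µM, or over a set limit at 100 nM; inactive means the rest.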

These compounds were tested against Estrogen receptor beta (Homo sapiens) (UniProt Q92731) (assay: ERbeta ligand binders by competition, primary screen, cell-based, Cos7 ERbeta-GFP, flow cytometry (AID 1210;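 further: 0% = DMSO vehicle wells and 100% = complete loss of labeled estradiol signal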)). Settings: fluorescent estrogen binding, at 10 µM, hits give high values.
Sequence of Estrogen receptor beta (Homo sapiens) (Q92731 whole entry, looked up): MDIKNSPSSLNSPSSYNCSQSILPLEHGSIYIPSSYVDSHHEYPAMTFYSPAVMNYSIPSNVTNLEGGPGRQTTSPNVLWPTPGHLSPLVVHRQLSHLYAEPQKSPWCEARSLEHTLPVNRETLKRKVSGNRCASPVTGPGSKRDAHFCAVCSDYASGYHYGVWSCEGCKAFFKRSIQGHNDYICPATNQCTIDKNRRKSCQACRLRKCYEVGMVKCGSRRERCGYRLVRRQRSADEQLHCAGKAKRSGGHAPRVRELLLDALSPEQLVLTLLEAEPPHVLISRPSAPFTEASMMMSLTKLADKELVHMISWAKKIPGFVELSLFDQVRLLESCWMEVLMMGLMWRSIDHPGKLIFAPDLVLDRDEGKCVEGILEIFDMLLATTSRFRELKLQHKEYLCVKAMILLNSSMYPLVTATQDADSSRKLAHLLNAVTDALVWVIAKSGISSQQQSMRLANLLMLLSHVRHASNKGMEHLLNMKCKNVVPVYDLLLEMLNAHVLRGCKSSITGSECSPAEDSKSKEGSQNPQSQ
With N#Cc1c(NCCN)nc(NCc2ccccc2)c2c1CCN(Cc1ccccc1)C2 the inhibition was 42% (inactive). In the case of CCCN(CCC)S(=O)(=O)c1ccc(NC(=O)Cc2cccs2)cc1, the inhibition is reported as 46% (inactive). With COc1cc([N+](=O)[O-])cc2c1NC(c1ccc(Cl)cc1)C1CC=CC21 (stereo unspecified) the inhibition was 1% (inactive). With COC(=O)c1ccccc1NC(=O)c1noc2c1CCC2 the inhibition was 38% (inactive). In the case of Cc1ccc(/C=c2\sc3nc(-c4ccco4)nn3c2=O)o1, the inhibition is reported as 61% (inactive). For CSC1=N/C(=C\c2ccc(Br)o2)C(=O)S1, the inhibition was 26% (inactive). Cc1cc(-c2nnc3sc(-c4ccc(Cl)cc4Cl)nn23)n[nH]1 was tested, and the inhibition was 32% (inactive). Cn1c(C(=O)Nc2ccc3c(c2)OCO3)cc2c(=O)n(C)c3ccccc3c21 was tested, and the inhibition was 42% (inactive). CC(=O)c1ccc2c(c1)C1C=CCC1C(c1ccncc1)N2 (stereo unspecified) was tested, and the inhibition was 11% (inactive). For Cc1ccc2c(c1)[C@H]1OCC[C@H]1[C@@H](c1ccncc1)N2, the inhibition was 24% (inactive). With COc1ccc2c(c1)C1OCCC1C(c1ccco1)N2 (stereo unspecified) the inhibition was 39% (inactive). In the case of CCc1cc2c3c(c(=O)oc2cc1OC)CCCC3, the inhibition is reported as 18% (inactive). With Cc1noc(C)c1S(=O)(=O)N(CC(=O)O)c1ccc2c(c1)OCO2 the inhibition was 31% (inactive). With CC(=O)NC12CC3CC(C1)CC(C(=O)OCC(=O)Nc1ncc(Cl)c(C)c1Cl)(C3)C2 the inhibition was 12% (inactive). In the case of COc1ccc(NS(=O)(=O)c2ccc3c(c2)[C@H]2C=CC[C@H]2[C@@H](c2ccc(C(=O)O)cc2)N3)cc1, the inhibition is reported as 88% (active). With Cc1nc2ccccc2n1-c1cc(C(C)(C)C)c(O)c(C(C)(C)C)c1 the inhibition was 16% (inactive).
